# The entries come from a sample that favours hits as a whole.
# Dicer inh = blocks human Dicer maturation of pre-miR-21; z-score at 25 µM; AID 1347074; cat-ELCCA pre-miR-21 Dicer processing, chemiluminescence; stronger effect = higher value; actives 6% (n = 47,000); Q9UPY3; in the data active = z-score above about 3, passing the limit was not always enough;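 also: higher signal means more uncleaved substrate so more Dicer inhibition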
# Target sequence (Q9UPY3 whole entry, looked up): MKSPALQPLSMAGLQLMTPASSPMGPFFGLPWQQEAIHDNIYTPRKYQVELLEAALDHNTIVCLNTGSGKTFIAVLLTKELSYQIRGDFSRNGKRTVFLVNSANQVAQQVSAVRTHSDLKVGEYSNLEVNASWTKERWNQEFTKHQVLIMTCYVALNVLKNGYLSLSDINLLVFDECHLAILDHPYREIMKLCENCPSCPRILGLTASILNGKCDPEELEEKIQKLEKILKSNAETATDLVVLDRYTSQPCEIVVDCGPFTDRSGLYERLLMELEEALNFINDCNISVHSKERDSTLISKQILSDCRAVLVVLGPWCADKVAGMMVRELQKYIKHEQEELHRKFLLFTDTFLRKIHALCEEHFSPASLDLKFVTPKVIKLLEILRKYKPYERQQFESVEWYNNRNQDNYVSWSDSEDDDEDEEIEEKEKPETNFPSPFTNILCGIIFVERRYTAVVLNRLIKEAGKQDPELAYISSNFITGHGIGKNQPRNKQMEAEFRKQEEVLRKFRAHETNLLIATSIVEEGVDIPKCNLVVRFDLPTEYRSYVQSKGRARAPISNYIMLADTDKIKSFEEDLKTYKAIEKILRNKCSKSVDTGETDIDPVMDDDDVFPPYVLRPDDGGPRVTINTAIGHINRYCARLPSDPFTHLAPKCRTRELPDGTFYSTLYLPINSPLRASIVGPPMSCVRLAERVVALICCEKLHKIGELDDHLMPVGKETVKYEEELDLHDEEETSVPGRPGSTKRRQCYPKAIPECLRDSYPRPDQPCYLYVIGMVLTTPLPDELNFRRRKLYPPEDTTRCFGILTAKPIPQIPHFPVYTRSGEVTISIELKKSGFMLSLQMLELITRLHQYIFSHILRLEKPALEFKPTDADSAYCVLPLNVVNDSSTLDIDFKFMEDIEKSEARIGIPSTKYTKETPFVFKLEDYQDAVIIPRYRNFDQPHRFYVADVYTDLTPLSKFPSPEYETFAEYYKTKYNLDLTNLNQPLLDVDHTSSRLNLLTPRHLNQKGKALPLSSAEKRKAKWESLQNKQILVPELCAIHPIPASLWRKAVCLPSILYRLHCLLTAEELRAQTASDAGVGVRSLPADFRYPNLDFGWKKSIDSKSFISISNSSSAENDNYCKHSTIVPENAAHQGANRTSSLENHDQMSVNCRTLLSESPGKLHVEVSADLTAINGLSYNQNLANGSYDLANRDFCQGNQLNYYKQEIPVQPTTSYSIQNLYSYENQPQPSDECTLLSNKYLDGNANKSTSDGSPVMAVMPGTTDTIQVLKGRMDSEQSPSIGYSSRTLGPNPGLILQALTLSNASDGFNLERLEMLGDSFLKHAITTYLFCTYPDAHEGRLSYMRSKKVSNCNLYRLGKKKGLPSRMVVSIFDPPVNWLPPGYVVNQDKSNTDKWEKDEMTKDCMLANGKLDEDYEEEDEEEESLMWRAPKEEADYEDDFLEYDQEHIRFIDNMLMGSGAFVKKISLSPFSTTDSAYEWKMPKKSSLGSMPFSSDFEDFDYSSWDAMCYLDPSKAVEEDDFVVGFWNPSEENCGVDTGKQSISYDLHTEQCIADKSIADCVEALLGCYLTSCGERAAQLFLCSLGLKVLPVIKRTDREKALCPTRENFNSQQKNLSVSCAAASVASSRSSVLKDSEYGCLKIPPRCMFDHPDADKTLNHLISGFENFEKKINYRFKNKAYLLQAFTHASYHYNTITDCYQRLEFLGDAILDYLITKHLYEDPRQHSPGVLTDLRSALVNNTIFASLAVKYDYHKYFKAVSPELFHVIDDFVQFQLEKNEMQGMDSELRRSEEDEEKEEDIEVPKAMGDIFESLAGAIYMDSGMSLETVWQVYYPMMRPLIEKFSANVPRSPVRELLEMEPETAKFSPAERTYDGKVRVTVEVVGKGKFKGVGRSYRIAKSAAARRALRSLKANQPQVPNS
# A number is an active result; . = inactive.
SMILES,Dicer inh
COc1cccc2c1OC(CCSC)N1N=C(c3cc(C)ccc3O)CC21 (stereo not drawn),.
CCC/S(=N\S(=O)(=O)c1ccc(C)cc1)c1ccccc1 (stereo not drawn),.
COC(=O)c1cc2c(s1)-c1cc(Cl)ccc1S(=O)(=O)C2,.
Cc1ccc2c(c1)N(C(=O)NC1CCCCC1)C(C)(C)CC2C (stereo not drawn),3.16
CC1CN(S(=O)(=O)c2cc(Cl)c(Oc3ccc([N+](=O)[O-])cc3Cl)c(Cl)c2)CC(C)O1 (stereo not drawn),.
OC(CNC1CCCCC1)Cn1c2ccccc2c2ccccc21 (stereo not drawn),.
CCOC(=O)c1ccc2nc(C(F)(F)F)nc(N3CC(C)OC(C)C3)c2c1 (stereo not drawn),.
O=c1oc(-c2ccc(-c3ccccc3)cc2)nc2ccccc12,.
O=S(=O)(Oc1ccc(Cl)cc1)c1cc(S(=O)(=O)Oc2ccc(Cl)cc2)c(Cl)s1,.
CCCCC(Nc1ncnc2ccc(Br)cc12)C(=O)O (stereo not drawn),3.9
CCOc1cc(C2C(C(=O)OC)=C(C)NC3=C2C(=O)c2ccccc23)cc(Cl)c1O (stereo not drawn),.
COc1ccc(-c2cc(=O)c3ccccc3o2)cc1,.
OCc1nc2ccccc2n1CC(O)COc1ccc(Cl)cc1 (stereo not drawn),.
CCCNC(=O)CN1C(=O)NC2NC(=O)NC21 (stereo not drawn),3.98
O=C(O)CNC(=O)c1ccc(Br)cc1,.
CSC(=NCc1cccs1)NC(=O)c1c(Cl)cccc1Cl,.
CSc1sc(C#N)c2c1/C(=N/OC(C)=O)CCC2,.
Cc1c(OCc2ccccc2F)ccc2c1OC(C)(C)CC2=O,.
c1ccc(-c2csc3ncnc(N4CCN(Cc5ccc6c(c5)OCO6)CC4)c23)cc1,4.65
CC(C)N(Cc1ccccc1)C(=O)Nc1cccc(C(F)(F)F)c1,.
CC(=O)Nc1c(C)cc(Cl)cc1Cl,.
CCOC(=O)[C@@H](N)Cc1ccccc1,.
Nc1cnc(Oc2c(Cl)cccc2Cl)c(C(F)(F)F)c1,.
COc1cc2nc(-c3ccccc3)oc(=O)c2cc1OC,.
COC(=O)c1cncc(C(=O)OC)c1,.
SMILES,Dicer inh
Cc1cc(C)nc(N2N=C(CSc3ccc(Cl)cc3)CC2=O)n1,.
Cc1cc(OS(=O)(=O)c2cccc(S(=O)(=O)Oc3ccc(Cl)c(C)c3)c2)ccc1Cl,.
Cc1oc2ccc(NS(=O)(=O)c3ccc(Cl)cc3)cc2c1C(=O)O,.
Cc1nn(CCC#N)c(C)c1Oc1ccc(Cl)cc1,.
CC1=C(C(=O)OCC2CCCO2)C(c2ccccc2C)C2=C(CC(C)(C)CC2=O)N1 (stereo not drawn),.
CS(=O)(=O)Nc1nc2n(n1)C(c1ccc(F)cc1)C=C(c1ccc(Cl)cc1)N2 (stereo not drawn),.
CCN(CC)CCCNC(=O)c1sc2ccccc2c1Cl,.
COc1ccc2c(c1)c(=O)oc1cc3occ(-c4ccc(F)cc4)c3cc12,.
CCOC(=O)C(=CNc1cc(F)ccc1F)C(=O)OCC,.
O=C1C2C3c4ccccc4C(c4ccccc43)C2C(=O)N1Cc1ccccc1 (stereo not drawn),.
COc1ccc(N2C(=O)CSC2=O)cc1,.
O=C(CN1C(=O)/C(=C\c2ccc(F)cc2)N=C1c1ccccc1)c1ccco1,3.8
CCSc1nnc2c(n1)OC(c1ccc(O)cc1)Nc1ccccc1-2 (stereo not drawn),.
Cc1nnc(SCC(=O)Nc2nc(-c3ccc(Cl)cc3)ns2)s1,.
c1ccc(-c2nc(NCCN3CCOCC3)c3ccccc3n2)cc1,3.28
O=C(O)C(Cc1ccc(O)cc1)NC1CCS(=O)(=O)C1 (stereo not drawn),.
N=Nc1c(O)[nH]c2ccc(Br)cc12,.
COC(=O)C(CCSC)NS(=O)(=O)c1cc(C(F)(F)F)cc(C(F)(F)F)c1 (stereo not drawn),4.8
CC(C)Cn1c(NCc2ccco2)nc2c1c(=O)[nH]c(=O)n2C,4.5
COc1ccc(/C=N\NS(=O)(=O)c2ccc(-c3nc(C)oc3-c3ccc([N+](=O)[O-])cc3)cc2)cc1OC,.
S=C(NCCc1ccccc1)Nc1cc(Cl)c(Cl)cc1Cl,4.7
CN1CCN(CC(=O)Nc2scc3c2c(=O)oc2ccccc23)CC1,.
CCOc1cccc(=O)c2c(C)n(CC(=O)c3ccccc3)c(C)c12,.
O=[N+]([O-])c1cc(S(=O)(=O)N2CCOCC2)ccc1N1CCOCC1,.
COc1ccccc1NC(=O)NC1CCN(c2ncc(C(F)(F)F)cc2Cl)CC1,.
SMILES,Dicer inh
C/C(=N\Nc1cc(C(F)(F)F)ccn1)c1ccc(Oc2ncc([N+](=O)[O-])s2)cc1,.
Cc1cc(Cc2ccc(N)c(C)c2)ccc1N,.
Cc1cccc2c(=O)c(C(=O)O)c[nH]c12,.
O=c1nc(Nc2ccccc2)c2ccccc2[nH]1,.
CCOC(=O)c1c(N)sc2c(OCc3ccccc3)c(Br)ccc12,.
COC(=O)/C(C#N)=C/c1cccc(Br)c1,9.3
CSc1nc(-c2ccccc2)nc(Nc2ccc(C(F)(F)F)cc2)c1C#N,.
S=c1[nH]nc(NCCc2ccc(Cl)cc2)s1,3.3
COc1ccc(NC(=O)N=S2CCN(S(=O)(=O)c3ccc(Cl)cc3)CC2)cc1,.
c1ccc(CN2CCC(n3nnc4cccnc43)CC2)cc1,.
CCCSc1nnc2c(n1)OC(/C=C/c1ccc([N+](=O)[O-])o1)Nc1ccccc1-2 (stereo not drawn),3.5
CC(C)(C)NNC(=S)Nc1cccc(F)c1,.
COc1ccc(C2CC(=O)C3=C(C2)NC(C)=C(C(=O)OC2CCCC2)C3c2ccc(OC)cc2)cc1 (stereo not drawn),.
CC(C)N(Cc1ccccc1)S(=O)(=O)c1ccc(CNC(=O)c2ccccc2)s1,.
CCc1ccc(NC2CC(=O)N(c3ccc(C)cc3Br)C2=O)cc1 (stereo not drawn),3.27
CCO/C=C1/SC(=S)N(c2ccc(C)cc2C)C1=O,.
COc1ccc2c3c(cccc13)C(=O)CC2,4.2
Cc1c(C(=O)CSc2nccc(-c3cccs3)n2)sc2ccc(Cl)cc12,.
C=CCOc1ccc(C2N3CC4(C)CN2CC(C)(C3)C4=O)cc1 (stereo not drawn),.
CCOc1nc(-c2ccccc2)ccc1-c1noc(-c2cc(OC)cc(OC)c2)n1,.
CSc1ssc(=Nc2ccc(C)c(Cl)c2)c1-c1ccccc1,.
CCOC(=O)N/N=C(\C)c1ccc(/C(C)=N/NC(=O)OCC)cc1,.
CCOC(=O)c1c(C)nn(-c2ccc(NS(=O)(=O)c3c(C)noc3C)cc2)c1C,.
COC(=O)c1ccc(COC(=O)CCc2nc3ccccc3[nH]c2=O)cc1,.
Cc1ccc(-c2noc(COc3ccc(Cl)cc3)n2)cc1,.
SMILES,Dicer inh
O=C(Oc1ccccc1)OC1CCS(=O)(=O)C1 (stereo not drawn),4
COc1cccc(N2C(=O)C3ON(c4ccccc4)C(c4ccccc4O)C3C2=O)c1 (stereo not drawn),3.9
CCN(CC)CC(=O)Nc1c(C#N)cnn1-c1ccccc1,4.7
[Cl-].[Cl][Pt].[NH2-].[NH2-].c1ccncc1,.
CC1(C)COC(c2ccccc2COC(=O)c2ccc(C(C)(C)C)cc2)=N1,.
CCOC(=O)N1CCc2c(sc3c2C(=O)NC(c2ccccc2O)N3)C1 (stereo not drawn),.
Nc1ccc(Oc2ccccc2)cc1,5
COc1ccc(-c2oc3ncnc(NCCCn4ccnc4)c3c2-c2ccc(OC)cc2)cc1,.
CC1(C)CC(N2CCCCC2)=CC(=S)S1,.
CCOC(=O)c1c(C)n(C)c2cc(-c3ccc(Cl)cc3)c(O)cc12,.
O=C(O)c1cccc(N2C(=O)C3C4C=CC(CC4)C3C2=O)c1 (stereo not drawn),.
NN/C(N)=N/C(N)=Nc1ccc(F)cc1,3
CCSc1nc(-c2ccc(Cl)cc2)[nH]c(=O)n1,.
COc1ccc(CNc2ncc(-c3ccc(Br)cc3)n2C)cc1OC,.
Brc1ccc2c(c1)C1CC(c3ccccc3)=NN1C(c1cccnc1)O2 (stereo not drawn),.
CCOc1ccc(S(=O)(=O)N2CCSC2c2cc(OC)ccc2OC)cc1 (stereo not drawn),4.8
O=C(c1cccs1)n1ccc(-c2ccc(C#Cc3ccccc3)s2)n1,.
N#CC1c2ccccc2C=CN1C(=O)C1=CCCCC1 (stereo not drawn),.

# Bioassay records as filed in PubChem BioAssay.
